# A selection: hits, their analogues and other compounds. The true share with any hit is near 18%.
# CtBP-E1A inh: qHTS Assay for Inhibitors of the CtBP/E1A Interaction; CtBP / adenovirus E1A interaction (AlphaScreen); AlphaScreen GST-E1A/His-CtBP binding, 1536-well; hits give low values; activity change, % (test concentration not listed); 0.49% of 340,000 active; AID 651724, 2012; in the data active means activity change below about -65%; inconclusive means mostly about -30% to -63%
#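 In 5 uL wells, 23 nL compound meets equimolar GST-E1A and His-CtBP (5X stock 125 nM each) for 2 h, 37 °C. Beads (5X, 50 ug/mL) then 1 h, 37 °C, dark.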
# TDP1 cell noCPT: qHTS for Inhibitors of human tyrosyl-DNA phosphodiesterase 1 (TDP1): qHTS in cells in absence of CPT. DT40 Tdp1-/- hTDP1 cells, no CPT, ATP luminescence, 48 h. Potency, µM (highest dose often 46.2 µM), for the others: at the highest dose activity change, negative = growth inhibition, most hits filed as inhibitors. 15% of 420,000 active; further: potency means the concentration at half of the fitted maximal effect; nearly all actives have a fitted effect of over 55% in size
#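 A cellular qHTS used chicken DT40 cells lacking endogenous Tdp1 but carrying stably transfected human TDP1. Compounds were applied without camptothecin, and cell growth kinetics were judged by ATP-dependent luminescence after ≥48 hr.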
# Six1-Eya2 blk: qHTS Assay for Inhibitors of the Six1/Eya2 Interaction; Homeobox protein SIX1 (Homo sapiens) + Protein phosphatase EYA2 (Homo sapiens), …; AlphaScreen GST-Six1/His-Eya2 binding, biochemical; hits give low values; activity change, % (no concentration beside the values); 0.56% of 360,000 active; AID 651725, 2012; in the data active means activity change below about -65%; inconclusive means mostly about -30% to -63%
#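 Six1/Eya2 binding was read as AlphaScreen signal after compounds were pinned into GST-Six1 plus His-tagged Eya2 (5X stock 250/500 nM) in pH 8.0 Tris/NaCl/TCEP buffer, beads added, then incubated 1 h, 37 C, dark.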
# DT40 TDP1 CPT: qHTS for Inhibitors of human tyrosyl-DNA phosphodiesterase 1 (TDP1): qHTS in cells in presence of CPT; chicken DT40 Tdp1-/-;hTDP1 cells + 20 nM CPT, ATP luminescence, 48 h; Potency, µM (titrated, usually from 46.2 µM), for the others: at the top dose activity change, negative = growth inhibition, hits mostly inhibitors; 12% of 420,000 active; further: potency means the concentration at half of the fitted maximal effect; nearly all actives have a fitted effect of over 55% in size
#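 Chicken DT40 Tdp1-/- cells stably complemented with human TDP1 were seeded at 400 cells/well in medium containing 20 nM camptothecin, exposed to pin-transferred compounds, and grown at 37 °C for at least 48 hr. Viability was read as ATP luminescence.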
# IL-1B inflam inh: qHTS for Inhibitors of Inflammasome Signaling: IL-1-beta AlphaLISA Primary Screen | activity change, % at 57.5 µM | 4.7% of 360,000 active | THP-1 LPS/ATP IL-1B secretion, AlphaLISA, 16 h; hits give low values; in the data active means activity change below about -50%; inconclusive means mostly about -30% to -49%
#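 Secreted IL-1B measured by AlphaLISA bead assay after 16 h compound exposure of THP-1 cells; compounds (final up to 57.5 uM) added 1 h before LPS (250 ng/mL) and ATP (1.25 mM) stimulation; lower signal means less secretion.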
# TDP1 inh: qHTS Assay for Inhibitors of Tyrosyl-DNA Phosphodiesterase (TDP1) | Potency, µM (titrated, usually from 130 µM), inactives show at the top dose activity change, negative = inhibition, hits mostly inhibitors | recombinant TDP1, AlphaScreen DNA substrate cleavage | 0.28% of 350,000 active | Tyrosyl-DNA phosphodiesterase 1 (Homo sapiens), Q9NUW8; further: potency means the concentration at half of the fitted maximal effect; nearly all actives have a fitted effect of over 40% in size
# Target sequence (Q9NUW8 whole entry, looked up): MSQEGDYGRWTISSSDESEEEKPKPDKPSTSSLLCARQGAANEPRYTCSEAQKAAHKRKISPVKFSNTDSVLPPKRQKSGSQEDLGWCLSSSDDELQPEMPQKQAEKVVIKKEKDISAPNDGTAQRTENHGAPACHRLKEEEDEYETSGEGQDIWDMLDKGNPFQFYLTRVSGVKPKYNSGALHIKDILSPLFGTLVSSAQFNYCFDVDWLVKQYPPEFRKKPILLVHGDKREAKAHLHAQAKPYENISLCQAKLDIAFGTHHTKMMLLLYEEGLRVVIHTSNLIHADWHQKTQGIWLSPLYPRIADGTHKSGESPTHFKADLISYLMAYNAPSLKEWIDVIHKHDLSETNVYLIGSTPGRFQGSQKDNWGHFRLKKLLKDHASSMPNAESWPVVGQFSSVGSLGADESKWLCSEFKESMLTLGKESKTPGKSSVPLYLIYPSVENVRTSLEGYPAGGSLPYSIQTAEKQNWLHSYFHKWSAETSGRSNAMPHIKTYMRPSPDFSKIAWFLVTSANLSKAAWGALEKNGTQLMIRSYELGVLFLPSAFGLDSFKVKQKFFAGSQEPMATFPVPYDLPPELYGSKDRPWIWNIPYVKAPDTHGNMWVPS
#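 Steps: enzyme plus compound, 15 min RT; add biotin/phosphotyrosine-FITC oligonucleotide (15 nM final), react 5 min; add donor/acceptor beads (10 ug/ml final), 10 min; read AlphaScreen. Tdp1 at 1 nM final.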
# An asterisk follows results filed as active; ? = inconclusive; . = not tested or not shown. Unless noted, the call rests on the fitted dose curve; in most records, active means well fitted curve in the direction sought with a large enough effect; inconclusive means small, poorly fitted or top-dose-only effect, or another doubt; inactive means no such curve, though single readings can be large; an effect the other way counts as inactive or inconclusive. On the % scale 0 is the no-effect control and ±100 the full control effect.
SMILES,CtBP-E1A inh,TDP1 cell noCPT,Six1-Eya2 blk,DT40 TDP1 CPT,IL-1B inflam inh,TDP1 inh
Cc1c(C)c2cccnc2c2ncccc12,-95.4*,1.46µM*,-92.5*,1.84µM*,-3.9,-1.0%
COCCCNC(=O)c1oc2c(c1C)-c1nn(Cc3ccccc3Cl)cc1CC2,.,18.4µM*,.,?,.,1.3%
Cc1ccc(-n2nnnc2SCC(=O)NCC2(N3CCOCC3)CCCCC2)c(C)c1,-5.4,16.4µM*,-0.6,?,-12.5,0.6%
Cc1nnc(N2CCN(c3cccc(Cl)c3)CC2)c2c1nnn2Cc1ccc(F)cc1,.,?,.,-29.8%,.,7.0%
CCOC(=O)c1ccc(NC(=S)Nc2ccc(Cl)cn2)cc1,-14.4,-25.8%,-2.8,?,0.0,-1.2%
C[C@H](NC(=O)c1cc2c(cn1)[nH]c1ccccc12)C(=O)O,-7.3,?,6.3,?,12.9,.
Cc1ccc(CN(Cc2ccco2)S(=O)(=O)c2ccc(S(=O)(=O)NCC3CCCO3)cc2)cc1 (stereo not drawn),-9.1,?,-0.3,?,-6.4,2.6%
O=c1[nH]c2ccccc2cc1CN(Cc1ccco1)S(=O)(=O)c1ccc(F)cc1,0.4,?,-5.8,?,-29.7,5.5%
CCN(Cc1ccccc1)C(c1ccc(C(F)(F)F)cc1)c1nnnn1C(C)(C)C (stereo not drawn),5.5,20.6µM*,1.1,?,-1.2,.
Cc1csc(NC(=S)NC(=O)c2ccccc2)n1,-3.4,18.4µM*,-5.0,?,18.7,5.3%
CCn1c(=O)c(C(=O)Nn2c(C)nc3ccccc3c2=O)c(O)c2ccccc21,-1.5,?,-16.4,16.4µM*,29.6,5.3%
C[C@@]12CCc3occc3[C@H]1CC[C@@]13C[C@@H](CC[C@H]12)[C@@](O)(CO)C3,.,.,.,.,.,9.5%
Cc1ccc(/C=N/Nc2nnc(Cc3ccccc3)c(=O)[nH]2)o1,?,?,-25.9,-27.1%,-17.2,7.0%
COc1ccc(-n2ccn(Cc3ccccc3Cl)c(=O)c2=O)cc1OC,.,-18.0%,.,7.6%,.,5.2%
O=C(CSc1cccc2cccnc12)OCC(=O)c1ccccc1,-93.3*,?,-87.7*,?,0.0,6.0%

# Compound activity deposited in PubChem by National Center for Advancing Translational Sciences (NCATS).
